This is part of a sample that, as a whole, favours compounds with a hit. Of some 83,000 tested, about 20% had one in any assay.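 The endpoint reported here, percent growth, reads 100 for growth as untreated, 0 for no net growth and -100 for all cells dead.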 The source made the active and inactive calls. The calls were made as follows: active = growth percent below 10; inactive = the rest.
The compounds below were run on MDA-MB-468 breast (assay: NCI-60 one-dose screen, 48 h (100 = growth as untreated, 0 = no growth, -100 = all killed)). Details: 10 µM unless noted.

SMILES | growth
CCn1c(Cc2ccccc2Nc2c(Cl)cccc2Cl)nnc1SCC(=O)Nc1ccccc1C(F)(F)F | 69.9% (inactive)
CCOC(=O)C1=NN(c2ccccc2)C2=NC(=O)/C(=C\c3cn(-c4ccccc4)nc3-c3cc4ccccc4o3)C(=O)N12 | 111% (inactive)
CCCCCCCCCc1cc(CN2CCCCC2)c(O)c(CN2CCCCC2)c1 | 40.4% (inactive)
N#Cc1ccc(OCc2nc(N)nc(N)c2-c2ccc(Cl)c(Cl)c2)cc1 | 35.4% (inactive)
NS(=O)(=O)c1ccc(Nc2nc(N/N=C/c3ccc(C(F)(F)F)cc3)nc(Nc3ccccc3)n2)cc1 | 34.3% (inactive)
CCN1C(=S)N(CC)C2C1N=C(SC)N2/N=C/C=C/c1ccccc1[N+](=O)[O-] (stereo not given) | 99.8% (inactive)
CCCCn1c(=O)c(-c2cc(-c3ccc(Cl)cc3)nc(-c3ccc(Cl)cc3)c2)cc2ccc(Cl)cc21 | 95% (inactive)
O=C(CCc1nnc(SCc2ccccc2)s1)c1nc2ccccc2[nH]1 | 103% (inactive)
CN(C)CCN1CCN(c2ncccc2C2Nc3ccccc3-n3cccc32)CC1 (stereo not given) | 109% (inactive)
CCN(CC)c1ccc(/C=C2\SC(=O)C(Nc3nnc(-c4cccnc4SCc4ccccc4)o3)C2=O)cc1 (stereo not given) | 2.42% (active)
COc1ccc(-c2nc(-c3nc4ccc(C)cc4[nH]3)cc3c2[nH]c2ccccc23)cc1 | 48.8% (inactive)
CN(C)CC(=O)Nc1nc(-c2cccc(NS(=O)(=O)c3cccc4c(N(C)C)cccc34)c2)cs1 | 62% (inactive)
CC(=O)c1c(C)nc(SCC(=O)Nc2ccc(Cl)cc2)n1-c1ccc(Cl)cc1 | 71.3% (inactive)
CCOC(=O)c1c2c(n3ccc(NC(=O)CCN4CCCC4)cc13)C(=O)c1ncccc1C2=O | -82% (active)
CC(C)(C)n1nnnc1C(Nc1cccc2c1OCO2)c1cc2cccc3ccc4cccc1c4c32 (stereo not given) | 51.7% (inactive)
O=C1C=CC(=O)N1c1ccc2c(c1)Cc1cc(F)ccc1-2 | 92.6% (inactive)
C=C(C)[C@@H]1CC[C@]2(C)[C@H](CC=C3[C@@H]4CC(C)(C)CC[C@]4(C(=O)OC)CC[C@]32C)[C@@]1(C)CC/C(N)=N/O | -13% (active)
COc1cccc(/C=N/N=C(N)N)c1 | 90% (inactive)
O=S(=O)(Nc1ccc(Cl)c(F)c1)c1ccc(-c2cnc(C3CC3)o2)cc1 | -25.4% (active)
Cc1ccc(Sc2ccccc2N)cc1 | 81.2% (inactive)

SMILES | growth
O=C(Nc1ccc(Oc2ccc(F)cc2)c(Cl)c1)c1cccnn1 | 39.3% (inactive)
O=C(NNc1nc2cc(F)c(F)cc2n2cccc12)c1ncccn1 | 3.66% (active)
O=C(NCN1C(=O)c2cccc3cccc(c23)C1=O)N1CCC(Cc2ccccc2)CC1 | 101% (inactive)
Oc1[nH]c2ccccc2c1Nn1c(N=N/C=c2/ccc3c(c2)C=NN=3)n[nH]c1=S | 107% (inactive)
O=C1c2ccccc2-c2ccccc2C1(Cl)Cl | -86.6% (active)
NC(C(=O)O)c1ccc([N+](=O)[O-])cc1 (stereo not given) | 111% (inactive)
COc1ccc(-c2cc(C(=O)N=Nc3c(O)[nH]c4ccc(Br)cc34)no2)cc1 | 103% (inactive)
Cn1c(/C=C(\C#N)c2cccc(C(F)(F)F)c2)nc2c(N3CCOCC3)nc(Cl)nc21 | -40.3% (active)
O=C1C(Cl)=C(Nc2ccccn2)C(=O)c2ccccc21 | 37.1% (inactive)
Nc1nc(-c2cccc3ccccc23)cc2ccccc12 | -4.35% (active)
Cc1cc(N)n(S(=O)(=O)c2oc(-c3ccccc3)nc2C#N)n1 | 72.9% (inactive)
Oc1ccccc1N=Cc1ccccc1 | 91% (inactive)
CC(=O)Oc1c2c(nc3c1c1ccccc1n3Cc1ccccc1)-c1ccccc1C2 | 92.2% (inactive)
CCCCN1CCCCn2c1nc1c2c(=O)n(C)c(=O)n1C | 102% (inactive)
c1ccc2c(c1)CCCc1nnc3nc4ccccc4n3c1-2 | 29.9% (inactive)
Oc1ccc(Cl)cc1-c1cc(-c2ccc(F)cc2)n[nH]1 | -0.461% (active)
CC(C)C(NC(=O)C1(NC(=O)OCc2ccccc2)CCCC1)C(=O)O (stereo not given) | 112% (inactive)
NC(=Nc1ccccc1)SCCCSC(N)=Nc1ccccc1 | 85.8% (inactive)
COc1ccc(OC)c(-c2nc(SCC(=O)c3ccc(Br)cc3)nc(Nc3ccc(S(N)(=O)=O)cc3)c2C#N)c1 | 43.9% (inactive)
C#CC[C@@H]1C[C@]2(C)[C@H]3CC[C@@H]4[C@H]5C(C(=C)C)CC[C@]5(C(=O)NCCCN5CCN(CCCN)CC5)CC[C@@]4(C)[C@]3(C)CC[C@H]2C(C)(C)[C@H]1OC(C)=O (stereo not given in full) | -76.5% (active)

Reference: PubChem BioAssay (NCI)
